# Assay results taken from PubChem BioAssay AID651834 (Broad Institute, 2012).
# Values without a mark were called inactive. How the calls were made is not given here.
# Target: Kelch-like ECH-associated protein 1 (Homo sapiens) (UniProt Q14145)
# Experiment: disruptors of Keap1/Nrf2 protein interaction – biochemical, fluorescence polarization, dry powder, set 4, dose response (AID 651834)
# Settings: Keap1-Nrf2 peptide fluorescence polarization, plate reader; series mostly up to 100 µM; inhibition: at the top concentration
# Chain of Kelch-like ECH-associated protein 1 (Homo sapiens) (Q14145 whole entry, looked up): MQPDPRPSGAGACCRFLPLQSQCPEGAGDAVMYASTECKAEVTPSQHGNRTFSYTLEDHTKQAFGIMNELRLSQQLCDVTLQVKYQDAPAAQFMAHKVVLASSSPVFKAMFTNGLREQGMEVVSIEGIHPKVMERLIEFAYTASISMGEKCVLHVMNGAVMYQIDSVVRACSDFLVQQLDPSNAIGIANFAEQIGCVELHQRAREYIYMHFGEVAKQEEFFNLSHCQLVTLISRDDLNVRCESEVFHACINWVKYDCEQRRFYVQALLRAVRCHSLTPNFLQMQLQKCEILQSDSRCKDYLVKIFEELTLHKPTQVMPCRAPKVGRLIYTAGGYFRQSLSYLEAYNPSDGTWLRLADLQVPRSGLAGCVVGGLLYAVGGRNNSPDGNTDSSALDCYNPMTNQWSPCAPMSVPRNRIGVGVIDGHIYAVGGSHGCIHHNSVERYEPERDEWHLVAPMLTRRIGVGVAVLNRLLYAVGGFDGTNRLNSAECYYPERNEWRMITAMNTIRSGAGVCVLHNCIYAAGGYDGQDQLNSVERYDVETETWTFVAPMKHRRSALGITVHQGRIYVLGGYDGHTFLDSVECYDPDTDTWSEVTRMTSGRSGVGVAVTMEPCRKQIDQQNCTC
row,Compound,inhibition
1,O=C1c2ccccc2C(=O)N1CC1c2ccccc2CCN1C(=O)N1CCOCC1 (stereo not given),-3.21% [at 26 µM]
2,CS(=O)(=O)N1CCc2ccccc2C1CN1C(=O)c2ccccc2C1=O (stereo not given),-5.66%
3,COc1cc(/C=C/C(=O)N2CCC=CC2=O)cc(OC)c1OC,6.02% [at 26 µM]
4,COc1cc(OC)cc(C(=O)N2CCc3ccccc3C2CN2C(=O)c3ccccc3C2=O)c1 (stereo not given),-3.3%
5,CC(=O)N1CCc2ccccc2C1CN1C(=O)c2ccccc2C1=O (stereo not given),2.33%
6,O=C1c2ccccc2C(=O)N1CC1c2ccccc2CCN1C(=O)c1cccc(C(F)(F)F)c1 (stereo not given),-4.99%
7,CCN(CC)C(=O)N1CCc2ccccc2C1CN1C(=O)c2ccccc2C1=O (stereo not given),-0.072%
8,O=C(CN1CCc2ccccc2C1CN1C(=O)c2ccccc2C1=O)c1c[nH]c2ccccc12 (stereo not given),32.3%
9,O=C1c2ccccc2C(=O)N1CC1c2ccccc2CCN1S(=O)(=O)c1cccc2cccnc12 (stereo not given),0.033%
10,O=C1c2ccccc2C(=O)N1CC1c2ccccc2CCN1C(=O)COc1ccc(Cl)cc1Cl (stereo not given),-1.55%
